Molecules are shown by their SMILES. Calls of active or inactive are those of the source.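 How the source made its calls: active means a dose-dependent loss of polyadenylated product, with a fitted EC50, the dose giving half the full effect; inactive means no dose-dependent effect seen.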

A short description of the test: GAL7 RNA poly(A) addition blockers – cell lysate, S. cerevisiae extracts, radioactive, gel readout, orthogonal assay for polyadenylation inhibitor project, dose response (AID 2704). As to conditions: S. cerevisiae extract.
A word on the EC50: it is the concentration at which the effect is half-maximal. Regarding `COc1cc(/C=C2/CC/C(=C/c3ccc(O)c(OC)c3)C2=O)ccc1O`, the half-maximal effective concentration (EC50) was 400 µM (active). As for `N#C/C(=C/c1ccc([N+](=O)[O-])o1)c1nc2ccccc2[nH]1`, the EC50 is 1100 µM (active). As to `CCOc1cc(/C=C2\N=C(SC(C)C(N)=O)N(c3ccc(OC(F)F)cc3)C2=O)ccc1O` (stereo unspecified), the concentration for a half-maximal effect (EC50) is 410 µM (active).

As for `Cc1ccc(-c2nn3c(C)nnc3s2)cc1NC(=O)CSc1ccc(Cl)cc1`, the concentration giving a half-maximal response (EC50) was 900 µM (active). `N#CC1(C#N)C2=C(CCCC2)NC(c2ccccc2)C1(C#N)C#N` (stereo unspecified): the EC50 is 280 µM (active). In the case of `Cc1ccc2nc(/C(C#N)=C/c3ccc([N+](=O)[O-])o3)[nH]c2c1`, the concentration for a half-maximal effect (EC50) was 700 µM (active).
